The full data set covers some 7,900 targets. This sample favours those with a hit. About 0.6% of all pairs of compound and target were hits.
Legend:
Assay in all cases: log2 fold change, soluble protein after heating vs DMSO (PISA); higher = thermal stabilisation; K562 cells, 10 uM, 30 min; active = over 0.2 and 3.5 SD of the protein, either way, in both replicates (recomputed)
[1] = compound: C1=CC=C(C=C1)[C@H](COC2=CC3=C(C=C2)NC(=O)N3)NC(=O)C4=CC=CN(C4=O)CC5=CC(=C(C=C5)F)F
Summary of the method: (§1)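 Thermal stability values are relative to control samples and come from duplicates. They are expressed as log2 fold changes. For measurement, K562 cells (2×10^6 cells/mL) received 10 μM compound for 30 min, and aliquots were heated for 3 min over 48°C-58°C, pooled, and extracted at 4°C in PBS with 0.5% NP-40. Soluble protein, the supernatant after 21,000xg for 90 min, was quantified by TMTpro 16plex LC-MS/MS with equalised channel sums.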

[2] = compound: CC1=C(SC2=C1C(=N[C@H](C3=NN=C(N32)C)CC(=O)N)C4=CC=C(C=C4)Cl)C
Summary of the method: as §1

[3] = compound: CC1=C2C(=CC=C1)N=C(N(C2=O)C3=CC=CC=C3C)CN4C=NC5=C(N=CN=C54)N
Summary of the method: as §1

[4] = compound: Cc1sc2c(c1C)C(c1ccc(Cl)cc1)=N[C@@H](CC(=O)OC(C)(C)C)c1nnc(C)n1-2
Summary of the method: as §1

[5] = compound: c1ccc([C@@H]2C[C@H]2NC2CCNCC2)cc1
Summary of the method: as §1

Measured: log2 fold change

CTSC (UniProt P53634)
inactive: [1] 0.018 | [2] -0.012 | [3] -0.039 | [4] -0.01 | [5] 0.056

FAM160B1 (UniProt Q5W0V3)
inactive: [1] -0.005 | [2] 0.026 | [3] -0.01 | [4] -0.022 | [5] -0.041

CTSB (UniProt P07858)
inactive: [1] -0.015 | [2] -0.024 | [3] 0.019 | [4] -0.024 | [5] -0.035

DUS3L (UniProt Q96G46)
inactive: [1] 0.073 | [2] 0.04 | [3] -0.057 | [4] -0.007 | [5] 0.007

FAM193B (UniProt Q96PV7)
inactive: [1] -0.115 | [2] 0.011 | [3] -0.103 | [4] 0.273 | [5] -0.115

EDC4 (UniProt Q6P2E9)
inactive: [1] 0.02 | [2] -0.004 | [3] 0.075 | [4] 0.023 | [5] 0.024

EMD (UniProt P50402)
inactive: [1] 0.016 | [2] 0.022 | [3] 0.059 | [4] 0.058 | [5] 0.031

DHRS7B (UniProt Q6IAN0)
inactive: [1] 0.054 | [2] 0.032 | [3] -0.001 | [4] -0.018 | [5] -0.013

ECPAS (UniProt Q5VYK3)
inactive: [1] -0.127 | [2] 0.047 | [3] 0.112 | [4] -0.032 | [5] -0.01

FAM50A (UniProt Q14320)
inactive: [1] -0.026 | [2] 0.032 | [3] 0.033 | [4] -0.025 | [5] 0.007

EDEM2 (UniProt Q9BV94)
inactive: [1] 0.194 | [2] 0.042 | [3] 0.013 | [4] -0.046 | [5] 0.012

DSN1 (UniProt Q9H410)
inactive: [1] 0.02 | [2] 0.016 | [3] 0.059 | [4] 0.045 | [5] -0.054

DHPS (UniProt M0R1T2)
inactive: [1] -0.155

DYNC1LI2 (UniProt O43237)
inactive: [1] -0.04 | [2] -0.071 | [3] 0.035 | [4] -0.028 | [5] 0.013

CTSA (UniProt P10619)
inactive: [1] 0.004 | [2] -0.063 | [3] -0.034 | [4] -0.018 | [5] 0.03

DNTTIP2 (UniProt Q5QJE6)
inactive: [1] -0.068 | [2] -0.117 | [3] -0.021 | [4] 0.087 | [5] 0.132

EHBP1L1 (UniProt Q8N3D4)
inactive: [1] -0.016 | [2] 0.065 | [3] 0.052 | [4] -0.022 | [5] -0.051

ECH1 (UniProt Q13011)
Chain of UniProt Q13011 (Q13011 whole entry, looked up): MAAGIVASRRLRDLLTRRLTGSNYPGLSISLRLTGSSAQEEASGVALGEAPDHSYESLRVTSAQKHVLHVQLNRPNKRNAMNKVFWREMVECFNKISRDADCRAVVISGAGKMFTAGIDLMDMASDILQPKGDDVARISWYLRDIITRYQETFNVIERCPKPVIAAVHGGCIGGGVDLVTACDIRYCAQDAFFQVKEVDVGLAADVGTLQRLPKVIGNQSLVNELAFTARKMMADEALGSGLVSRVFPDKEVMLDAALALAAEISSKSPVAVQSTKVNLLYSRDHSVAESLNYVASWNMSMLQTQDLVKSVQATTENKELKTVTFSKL
inactive: [1] -0.072 | [2] 0.161 | [3] 0.086 | [4] -0.114 | [5] -0.046

DTNBP1 (UniProt Q96EV8)
inactive: [1] -0.033 | [2] 0.031 | [3] 0.02 | [4] 0.001 | [5] 0.013

DAG1 (UniProt Q14118)
inactive: [1] -0.068 | [2] 0.074 | [3] 0.072 | [4] 0.016 | [5] 0.049

EBNA1BP2 (UniProt Q99848)
Chain of UniProt Q99848 (Q99848 whole entry, looked up): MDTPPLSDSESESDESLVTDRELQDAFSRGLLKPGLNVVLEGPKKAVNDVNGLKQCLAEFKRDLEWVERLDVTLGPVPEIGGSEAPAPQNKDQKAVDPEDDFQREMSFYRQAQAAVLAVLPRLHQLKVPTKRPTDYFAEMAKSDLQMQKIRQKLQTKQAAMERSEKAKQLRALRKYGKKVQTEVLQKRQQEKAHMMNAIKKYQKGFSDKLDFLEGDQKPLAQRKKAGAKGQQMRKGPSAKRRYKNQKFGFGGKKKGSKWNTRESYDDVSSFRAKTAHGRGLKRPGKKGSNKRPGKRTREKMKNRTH
inactive: [1] 0.118 | [2] -0.378 | [3] -0.269 | [4] 0.306 | [5] -0.045

CUEDC2 (UniProt Q9H467)
inactive: [1] 0.036 | [2] 0.047 | [3] 0.038 | [4] 0.01 | [5] -0.022

DHCR7 (UniProt Q9UBM7)
inactive: [1] -0.061 | [2] 0 | [3] 0.093 | [4] -0.186
active: [5] 1.06

EPHX2 (UniProt P34913)
Chain of UniProt P34913 (P34913 whole entry, looked up): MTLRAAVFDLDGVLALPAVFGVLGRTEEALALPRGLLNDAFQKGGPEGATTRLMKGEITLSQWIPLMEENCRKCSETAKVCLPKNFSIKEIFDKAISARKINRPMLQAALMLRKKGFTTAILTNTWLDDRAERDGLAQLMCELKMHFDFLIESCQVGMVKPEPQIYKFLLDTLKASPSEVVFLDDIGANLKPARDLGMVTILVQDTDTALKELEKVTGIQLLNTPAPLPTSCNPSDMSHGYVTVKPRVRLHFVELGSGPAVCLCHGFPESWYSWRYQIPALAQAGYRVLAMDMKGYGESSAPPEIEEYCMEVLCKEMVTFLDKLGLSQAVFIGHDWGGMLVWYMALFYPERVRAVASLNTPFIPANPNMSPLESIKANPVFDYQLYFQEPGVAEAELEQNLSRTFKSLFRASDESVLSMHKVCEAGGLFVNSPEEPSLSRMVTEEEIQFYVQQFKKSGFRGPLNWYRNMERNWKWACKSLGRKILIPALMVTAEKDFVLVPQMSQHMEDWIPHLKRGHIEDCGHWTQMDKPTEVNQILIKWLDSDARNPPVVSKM
inactive: [1] -0.015 | [2] 0.091 | [3] 0.052 | [4] 0.143 | [5] -0.002

DCUN1D1 (UniProt Q96GG9)
inactive: [1] -0.011 | [2] 0.064 | [3] 0.073 | [4] -0.033 | [5] 0.003

DOCK8 (UniProt Q8NF50)
Chain of UniProt Q8NF50 (Q8NF50 whole entry, looked up): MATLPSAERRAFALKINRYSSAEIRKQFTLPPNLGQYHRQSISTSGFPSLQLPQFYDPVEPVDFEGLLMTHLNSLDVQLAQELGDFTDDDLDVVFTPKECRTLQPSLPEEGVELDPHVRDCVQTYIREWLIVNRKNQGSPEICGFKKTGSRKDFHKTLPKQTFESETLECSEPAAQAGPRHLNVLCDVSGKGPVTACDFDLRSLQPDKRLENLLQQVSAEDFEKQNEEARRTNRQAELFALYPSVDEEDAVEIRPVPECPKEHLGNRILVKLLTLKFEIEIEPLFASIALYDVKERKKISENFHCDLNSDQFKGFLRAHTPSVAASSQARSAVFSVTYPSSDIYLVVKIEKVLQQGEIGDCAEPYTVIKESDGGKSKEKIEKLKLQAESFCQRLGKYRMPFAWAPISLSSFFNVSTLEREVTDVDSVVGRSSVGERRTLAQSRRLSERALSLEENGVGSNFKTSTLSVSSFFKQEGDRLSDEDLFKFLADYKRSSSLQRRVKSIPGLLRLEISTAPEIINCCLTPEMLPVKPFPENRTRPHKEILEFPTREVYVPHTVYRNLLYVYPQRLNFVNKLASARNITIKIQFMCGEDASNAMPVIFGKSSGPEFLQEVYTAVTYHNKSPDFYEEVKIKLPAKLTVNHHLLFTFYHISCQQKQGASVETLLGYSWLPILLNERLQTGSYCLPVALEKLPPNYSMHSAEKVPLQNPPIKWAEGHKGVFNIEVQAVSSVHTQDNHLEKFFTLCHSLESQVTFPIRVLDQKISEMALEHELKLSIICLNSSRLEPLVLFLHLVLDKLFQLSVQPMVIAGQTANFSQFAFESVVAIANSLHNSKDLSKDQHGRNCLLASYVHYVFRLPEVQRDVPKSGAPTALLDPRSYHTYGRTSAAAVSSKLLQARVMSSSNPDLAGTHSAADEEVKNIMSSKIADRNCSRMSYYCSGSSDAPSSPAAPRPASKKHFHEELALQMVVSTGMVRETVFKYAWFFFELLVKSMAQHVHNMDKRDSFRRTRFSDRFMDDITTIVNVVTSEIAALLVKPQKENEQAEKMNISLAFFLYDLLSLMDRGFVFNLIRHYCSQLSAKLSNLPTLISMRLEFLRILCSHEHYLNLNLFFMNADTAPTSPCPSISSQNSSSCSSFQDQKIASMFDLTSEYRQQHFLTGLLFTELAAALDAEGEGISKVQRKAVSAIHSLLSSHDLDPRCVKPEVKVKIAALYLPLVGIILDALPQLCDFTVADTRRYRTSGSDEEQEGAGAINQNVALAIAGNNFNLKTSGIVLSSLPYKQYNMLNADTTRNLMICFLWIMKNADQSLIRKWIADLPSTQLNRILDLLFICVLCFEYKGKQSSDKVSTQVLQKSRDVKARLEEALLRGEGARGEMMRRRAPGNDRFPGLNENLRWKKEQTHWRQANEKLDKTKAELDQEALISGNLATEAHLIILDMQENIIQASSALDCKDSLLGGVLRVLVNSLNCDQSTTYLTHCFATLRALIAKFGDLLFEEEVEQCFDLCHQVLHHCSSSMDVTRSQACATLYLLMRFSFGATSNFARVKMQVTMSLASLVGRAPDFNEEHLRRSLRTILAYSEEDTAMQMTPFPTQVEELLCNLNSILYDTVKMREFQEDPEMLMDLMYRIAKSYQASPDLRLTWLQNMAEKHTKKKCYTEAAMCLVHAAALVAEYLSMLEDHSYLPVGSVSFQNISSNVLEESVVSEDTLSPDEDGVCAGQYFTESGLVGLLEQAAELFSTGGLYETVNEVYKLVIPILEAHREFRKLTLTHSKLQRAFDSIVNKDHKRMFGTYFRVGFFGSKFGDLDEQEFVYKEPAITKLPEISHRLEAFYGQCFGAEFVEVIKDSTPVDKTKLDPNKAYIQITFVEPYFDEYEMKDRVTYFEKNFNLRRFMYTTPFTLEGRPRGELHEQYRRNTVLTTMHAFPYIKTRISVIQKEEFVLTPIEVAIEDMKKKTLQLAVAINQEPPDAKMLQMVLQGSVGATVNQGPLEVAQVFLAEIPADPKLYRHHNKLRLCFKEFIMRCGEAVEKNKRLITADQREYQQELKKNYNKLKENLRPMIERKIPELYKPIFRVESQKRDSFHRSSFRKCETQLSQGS
inactive: [1] 0.096 | [2] -0.223 | [3] -0.01 | [4] 0.152 | [5] -0.087

DDB1 isoform 2 (UniProt Q16531)
Chain of UniProt Q16531 (Q16531 whole entry, looked up): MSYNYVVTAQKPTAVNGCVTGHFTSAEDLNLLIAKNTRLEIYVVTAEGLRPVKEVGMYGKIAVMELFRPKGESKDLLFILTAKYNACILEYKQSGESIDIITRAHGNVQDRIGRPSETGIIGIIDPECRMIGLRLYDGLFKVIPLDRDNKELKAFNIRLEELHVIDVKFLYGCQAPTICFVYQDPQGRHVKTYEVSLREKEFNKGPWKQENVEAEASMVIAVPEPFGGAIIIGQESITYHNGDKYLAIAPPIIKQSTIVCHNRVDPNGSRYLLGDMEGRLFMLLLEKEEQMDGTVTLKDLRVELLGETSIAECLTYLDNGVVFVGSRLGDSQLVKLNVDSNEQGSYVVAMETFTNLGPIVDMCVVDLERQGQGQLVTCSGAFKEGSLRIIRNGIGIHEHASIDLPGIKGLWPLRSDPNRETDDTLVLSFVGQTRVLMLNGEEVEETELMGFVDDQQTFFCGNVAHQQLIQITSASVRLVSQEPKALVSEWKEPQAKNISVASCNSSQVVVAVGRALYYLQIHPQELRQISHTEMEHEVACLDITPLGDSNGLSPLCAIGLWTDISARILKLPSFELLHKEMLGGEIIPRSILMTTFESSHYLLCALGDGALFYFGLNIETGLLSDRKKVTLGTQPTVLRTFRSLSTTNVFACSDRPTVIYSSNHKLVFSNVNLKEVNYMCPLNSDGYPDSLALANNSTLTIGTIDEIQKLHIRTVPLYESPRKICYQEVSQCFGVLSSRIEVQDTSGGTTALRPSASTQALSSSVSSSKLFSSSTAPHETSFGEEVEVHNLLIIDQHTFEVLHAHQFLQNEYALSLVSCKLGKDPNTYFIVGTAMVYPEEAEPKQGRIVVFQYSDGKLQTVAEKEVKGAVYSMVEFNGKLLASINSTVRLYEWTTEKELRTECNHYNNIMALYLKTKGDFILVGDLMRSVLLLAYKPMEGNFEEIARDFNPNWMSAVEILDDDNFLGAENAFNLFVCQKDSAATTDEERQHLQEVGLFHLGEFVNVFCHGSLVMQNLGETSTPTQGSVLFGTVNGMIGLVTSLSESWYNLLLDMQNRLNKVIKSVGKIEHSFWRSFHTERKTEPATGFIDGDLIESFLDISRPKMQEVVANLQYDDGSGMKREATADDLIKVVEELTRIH
inactive: [1] 0.028

EXOC8 (UniProt Q8IYI6)
inactive: [1] -0.004 | [2] 0.029 | [3] 0.03 | [4] 0.006 | [5] -0.051

DOHH (UniProt Q9BU89)
inactive: [1] 0.218 | [2] 0.072 | [3] -0.062 | [4] 0.031 | [5] -0.088

DDB1 (UniProt Q16531)
inactive: [1] 0.023 | [2] -0.003 | [3] 0.01 | [4] 0 | [5] 0.016

DNAJB12 (UniProt Q9NXW2)
inactive: [1] -0.044 | [2] 0.027 | [3] 0.081 | [4] -0.011 | [5] 0.011

CYP51A1 (UniProt Q16850)
inactive: [1] -0.096 | [2] 0.055 | [3] -0.037 | [4] -0.01 | [5] -0.001

DDX4 (UniProt Q9NQI0)
inactive: [1] 0.052 | [2] -0.11 | [3] 0.213 | [4] 0.274 | [5] 0.001

DCAF16 (UniProt Q9NXF7)
Chain of UniProt Q9NXF7 (Q9NXF7 whole entry, looked up): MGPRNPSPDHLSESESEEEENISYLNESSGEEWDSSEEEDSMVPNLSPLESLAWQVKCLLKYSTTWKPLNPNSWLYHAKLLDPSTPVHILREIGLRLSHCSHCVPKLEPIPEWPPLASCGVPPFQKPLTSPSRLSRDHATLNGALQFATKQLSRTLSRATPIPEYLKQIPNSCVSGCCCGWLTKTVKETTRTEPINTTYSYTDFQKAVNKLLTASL
inactive: [1] 0.06 | [2] 0.056 | [3] 0.079 | [4] 0.032 | [5] -0.032

EPHX2 (UniProt E5RI53)
inactive: [1] -0.024

EDC3 (UniProt Q96F86)
inactive: [1] -0.198 | [2] 0.12 | [3] 0.019 | [4] 0.063 | [5] 0.026

ERLIN2 (UniProt O94905)
Chain of UniProt O94905 (O94905 whole entry, looked up): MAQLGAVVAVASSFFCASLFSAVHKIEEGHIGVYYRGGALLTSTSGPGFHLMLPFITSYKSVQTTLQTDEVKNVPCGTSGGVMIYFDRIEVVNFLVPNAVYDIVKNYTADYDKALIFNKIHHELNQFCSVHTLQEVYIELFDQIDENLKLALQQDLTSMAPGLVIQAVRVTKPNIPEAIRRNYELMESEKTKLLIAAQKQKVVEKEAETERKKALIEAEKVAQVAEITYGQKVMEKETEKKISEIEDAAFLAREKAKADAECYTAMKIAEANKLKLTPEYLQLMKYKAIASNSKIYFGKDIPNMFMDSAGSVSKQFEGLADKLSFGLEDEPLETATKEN
inactive: [1] -0.025 | [2] -0.048 | [3] -0.038 | [4] 0.006 | [5] -0.044

FADS1, A0A0A0MR51
inactive: [1] -0.051 | [2] 0.026 | [3] 0.026 | [4] -0.005 | [5] -0.038

DMAC1 (UniProt Q96GE9)
inactive: [1] 0.058 | [2] -0.041 | [3] 0.05 | [4] -0.085 | [5] 0.023

ESS2 (UniProt Q96DF8)
inactive: [1] 0.04 | [2] -0.06 | [3] -0.096 | [4] 0.018 | [5] 0.075

EIF3J (UniProt O75822)
inactive: [1] -0.034 | [2] 0.025 | [3] -0.004 | [4] -0.041 | [5] -0.035

DCTPP1 (UniProt Q9H773)
inactive: [1] 0.022 | [2] 0.029 | [3] -0.015 | [4] -0.043 | [5] 0.009

CYFIP1 (UniProt Q7L576)
inactive: [1] 0.009 | [2] 0.005 | [3] -0.009 | [4] -0.005 | [5] -0.029

FAM241A (UniProt Q8N8J7)
inactive: [1] -0.046 | [2] 0.034 | [3] 0.041 | [4] 0 | [5] 0.008

ETNK1 (UniProt Q9HBU6)
inactive: [1] 0 | [2] 0.044 | [3] 0.071 | [4] -0.092 | [5] 0.022

ELOVL1 (UniProt Q9BW60)
inactive: [1] -0.16 | [2] 0.145 | [3] 0.045 | [4] -0.134 | [5] -0.05

FADS3 (UniProt Q9Y5Q0)
inactive: [1] 0.027 | [2] 0.023 | [3] 0.026 | [4] 0.025 | [5] -0.007

DHX16 (UniProt O60231)
inactive: [1] -0.024 | [2] 0.007 | [3] 0.059 | [4] -0.003 | [5] 0.017

EXOC2 (UniProt Q96KP1)
inactive: [1] -0.054 | [2] 0.025 | [3] 0.03 | [4] 0.033 | [5] 0.011

DBN1 isoform 3 (UniProt Q16643)
inactive: [1] 0.049 | [2] 0.019 | [3] -0.027 | [4] 0.044 | [5] 0.004

DHPS (UniProt P49366)
inactive: [1] -0.014 | [2] 0.013 | [3] -0.014 | [4] 0.013 | [5] 0.081

DIAPH1 (UniProt O60610)
inactive: [1] -0.073 | [2] -0.027 | [3] 0.026 | [4] 0.049 | [5] -0.018

FAM177A1 isoform 2 (UniProt Q8N128)
inactive: [1] -0.073 | [2] 0.047 | [3] 0.17 | [4] -0.002 | [5] 0.028

EIF2S3 (UniProt P41091)
inactive: [1] 0.008 | [2] -0.023 | [3] -0.017 | [4] 0.054 | [5] -0.002

EVC2 (UniProt Q86UK5)
inactive: [1] -0.064 | [2] -0.044 | [3] -0.141 | [4] 0.021 | [5] 0.081

Source: the supplement of paper PMC10849652
